TDP1 cell CPT – qHTS for Inhibitors of human tyrosyl-DNA phosphodiesterase 1 (TDP1): qHTS in cells in presence of CPT; Potency, µM (series often up to 46.2 µM), for inactives: top-dose activity change, negative = growth inhibition, most hits filed as inhibitors; chicken DT40 Tdp1-/-;hTDP1 cells + 20 nM CPT, ATP luminescence, 48 h; 12% of 420,000 active; AID 686979, 2013; also: potency is read from the fitted curve at half-maximal effect; nearly all actives have a fitted effect of over 55% in size
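Cell growth measured by CellTiter-Glo luminescence after a minimum 48 h, 37 C compound exposure with 20 nM CPT in Tdp1-knockout DT40 cells stably expressing hTDP1, seeded 400/well; qHTS titration format.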
IL1B secr inh – qHTS for Inhibitors of Inflammasome Signaling: IL-1-beta AlphaLISA Primary Screen; THP-1 LPS/ATP IL-1B secretion, AlphaLISA, 16 h; active compounds read low; activity change, % at 57.5 µM; 4.7% of 360,000 active; in the data active = activity change below about -50%; inconclusive = mostly about -30% to -49%
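Secreted IL-1B measured by AlphaLISA bead assay after 16 h compound exposure of THP-1 cells; compounds (final up to 57.5 uM) added 1 h before LPS (250 ng/mL) and ATP (1.25 mM) stimulation; lower signal means less secretion.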
DT40 TDP1 no CPT – qHTS for Inhibitors of human tyrosyl-DNA phosphodiesterase 1 (TDP1): qHTS in cells in absence of CPT | Potency, µM (highest dose often 46.2 µM), for inactives: top-dose activity change, negative = growth inhibition, most hits filed as inhibitors | DT40 Tdp1-/- hTDP1 cells, no CPT, ATP luminescence, 48 h | 15% of 420,000 active; also: potency is read from the fitted curve at half-maximal effect; nearly all actives have a fitted effect of over 55% in size
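Camptothecin absent (DMSO only). Human TDP1-complemented DT40 knockout cells, 400 cells/well, 37 °C for minimum 48 hr; ATP measured via CellTiter-Glo, 30 min dark incubation, luminescence.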
RORgamma inh – qHTS for inhibitors of ROR gamma transcriptional activity; 5.4% of 310,000 active; Nuclear receptor ROR-gamma (Mus musculus), P51450; Potency, µM (highest dose often 53.6 µM), without a hit: at the highest dose activity change, negative = inhibition, actives largely listed as inhibitors; Drosophila S2 Gal4-RORgamma UAS-luciferase reporter, 20 h; AID 2551, 2010; also: potency is read from the fitted curve at half-maximal effect; nearly all actives have a fitted effect of over 60% in size
Target sequence (P51450 whole entry, looked up, the tested form may be a part): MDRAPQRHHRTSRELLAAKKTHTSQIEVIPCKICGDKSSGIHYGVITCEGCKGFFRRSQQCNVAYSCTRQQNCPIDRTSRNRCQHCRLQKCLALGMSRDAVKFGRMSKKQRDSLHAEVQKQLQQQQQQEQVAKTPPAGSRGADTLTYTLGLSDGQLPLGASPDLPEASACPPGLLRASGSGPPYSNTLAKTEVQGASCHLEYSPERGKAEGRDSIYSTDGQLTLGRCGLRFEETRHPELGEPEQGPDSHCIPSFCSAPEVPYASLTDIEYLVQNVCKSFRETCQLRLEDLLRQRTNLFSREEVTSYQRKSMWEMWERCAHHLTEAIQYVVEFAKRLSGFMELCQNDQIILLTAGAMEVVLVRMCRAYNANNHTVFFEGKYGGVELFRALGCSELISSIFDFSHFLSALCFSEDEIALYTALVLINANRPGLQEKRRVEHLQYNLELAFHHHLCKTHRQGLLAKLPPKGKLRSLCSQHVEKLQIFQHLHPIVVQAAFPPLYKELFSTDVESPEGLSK
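Drosophila Schneider cells stably carrying a metallothionein-driven Gal4 DBD–ROR gamma fusion and a UAS-Photinus luciferase reporter were exposed to compound for 1 hr, then induced with copper sulfate (700 uM final) for 20 hr at ambient temperature before luminescence reading.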
Gal4-VP16 FLuc – VP16 counterscreen qHTS for inhibitors of ROR gamma transcriptional activity | Potency, µM (highest dose often 53.6 µM), for inactives: at the highest dose activity, negative = inhibition, most hits filed as inhibitors | Drosophila S2 Gal4-VP16 UAS-luciferase, luminescence, 20 h | 3.5% of 310,000 active | AID 2546, 2010;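 also: Gal4-VP16 expression switched on by copper sulfate through the metallothionein promoter; potency is read from the fitted curve at half-maximal effect; nearly all actives have a fitted effect of over 50% in size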
ELG1 DNA repair – qHTS screen for small molecules that inhibit ELG1-dependent DNA repair in human embryonic kidney (HEK293T) cells expressing luciferase-tagged ELG1 | HEK293T ELG1-luciferase reporter, luminescence, 16 h; DNA damage induced by 5-fluorouridine | Potency, µM (top dose mostly 46.1 µM), inactives show top-dose activity change, negative = inhibition, most hits filed as inhibitors | 2.3% of 330,000 active; also: potency is read from the fitted curve at half-maximal effect; nearly all actives have a fitted effect of over 55% in size
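Luminescence from the luciferase reporter, measured 30 min after ONE-Glo reagent at room temperature, was the read-out. Beforehand, 2,000 cells per well were exposed for 16 hr at 37 °C to 5-fluorouridine together with compound or vehicle.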
* = called active by the depositor; u = inconclusive; x = no result shown; ! = not active in a repeat; [ ] = another dose, or the depositor's remark. Compounds with a hit are over-represented: about 21% of the library has one in this group of screens. Unless noted, calls follow the shape of the dose curve; as a rule, active = well fitted curve in the direction sought with a large enough effect; inconclusive = small, poorly fitted or top-dose-only effect, or another doubt; inactive = no such curve, though single readings can be large; an effect the other way counts as inactive or inconclusive. % is scaled to controls: 0 for no effect and ±100 for the full control effect.

SMILES | TDP1 cell CPT | IL1B secr inh | DT40 TDP1 no CPT | RORgamma inh | Gal4-VP16 FLuc | ELG1 DNA repair
C=CCC(C)(Nc1ccccc1)C(=O)OCC (stereo not drawn) | x | x | x | -3% | 5% | x
O=c1[nH]c(Nc2ccccc2)cc2ccccc12 | -25% | -7 | u | 3% | -4% | 2%
Cc1ccc(/C=N/NC(=O)CNC(=O)COc2ccccc2)cc1 | 8% | -8 | -7% | 10% | 2% | 1%
O=C(CCCC(=O)NN=Cc1ccc(Cl)cc1Cl)NN=Cc1ccc(Cl)cc1Cl | -14% | 6 | u | x | x | x
COc1ccccc1NC(=S)N1CCC(c2nc3cc(C)c(C)cc3[nH]2)CC1 | u | -1 | u | -3% | 2% | -1%
CC(C)C(=O)N[C@@H]1CCCN1C(=O)/C=C\c1ccccc1 | x | x | x | 2%[10 µM] | -11%[10 µM] | x
Cc1ccc(NC(=O)C2(C)CCN2CCc2ccccc2)cc1O (stereo not drawn) | -24% | 0 | -21% | x | x | x
C=CCc1c(C)nc(-c2ccccc2)nc1Nc1ccc(O)cc1 | u | -97* | 15µM* | -12% | -26% | u
Cc1cc(C(=O)Oc2cccnc2)ccc1[N+](=O)[O-] | 0% | 19 | -22% | 17% | u | -1%
c1cc(-c2ccncc2)ccn1 | 10µM* | 29 | 16µM* | 0% | 2% | u
CC12CCC(=O)N1C(C(=O)NCCc1ccc(S(N)(=O)=O)cc1)CS2 (stereo not drawn) | -1% | 7 | -4% | 2% | 2% | 3%
Cc1cc(N2CCCC2)c(F)cc1/C=C\[N+](=O)[O-] | 23µM* | -68* | u | 2% | -9% | 14%
CCOc1ccc(CN2CCN(Cc3ccc4c(c3)c3ccccc3n4CC)CC2)cc1 | u | x | 15µM* | x | x | x
COc1ccc(Cl)cc1-c1cc(C(=O)N[C@H](C)c2ccccc2)[nH]n1 | 2.6µM* | -22 | 3.7µM* | x | x | x
CC1CCCN(C(=O)NC2CC(=O)N(c3ccc4c(c3)OCCO4)C2)C1 (stereo not drawn) | -14% | 10 | -7% | x | x | -1%
Cc1ccc(S(=O)(=O)N2CCCCC2)cc1NC(=O)CCOc1ccccc1 | u | -2 | u | u | 6% | -8%
CCSc1nc2c([nH]c3ccccc32)c(=O)n1C | -4% | 41 | -22% | 2% | -7% | 10%
COc1cccc(NC(=S)N2CCC(Cc3ccccc3)CC2)c1 | 21µM* | -23 | u | 7.1µM* | 18µM* | u
Cc1ccccc1/C=N/Nc1ccnc2cc(Cl)ccc12 | 10µM* | -103* | u | u | u | u
COc1ccccc1C(=O)NCC1CCN(c2ccc(S(=O)(=O)N3CCOCC3)cc2)CC1 | 21µM* | -3 | 23µM* | 1% | 10% | u
CCC(Cc1c(I)cc(I)c(N)c1I)C(=O)O (stereo not drawn) | 4% | 67 | 9µM*! | 21% | -3% | u
CCc1ccc(C2CC(=O)c3c([nH]c(C(=O)OCC4CCCCC4)c3C)C2)cc1 (stereo not drawn) | -25% | x | u | x | x | x
Cc1ccc(C)c(NC(=O)c2cnn(-c3ccc(F)cc3F)c2C2CCNCC2)c1 | 21µM* | x | 9.2µM* | x | x | x
CCc1c(C)nc2cc(-c3ccccc3)[nH]n2c1=O | 8.2µM* | -9 | 12µM* | 10% | -11% | u
Cc1nnc(SCC2=C(C(=O)O)N3C(=O)[C@@H](NC(=O)Cn4cnnn4)[C@@H]3SC2)s1 | x | x | x | -4%[16.9 µM] | -10%[17 µM] | x
SMILES | TDP1 cell CPT | IL1B secr inh | DT40 TDP1 no CPT | RORgamma inh | Gal4-VP16 FLuc | ELG1 DNA repair
COc1ccc(/C=N/NC(=O)c2ccccc2O)cc1COc1ccccn1 | -2% | 17 | 17% | -9% | 6% | 23%
Cc1ccc(C)c(NC(=S)NCCc2c[nH]c3ccccc23)c1 | u | -58* | 13µM* | 1.3µM* | 11µM* | 0%
Cc1ccc(N2CN(Cc3cccnc3)CNC2=S)cc1 | -4% | 2 | 10% | -11% | -12% | 9%
COc1ccc(CNC(=O)COC(=O)Cc2ccc(Br)cc2)cc1 | 0% | -1 | -4% | x | x | 6%
CCOc1ccc(CNc2ccc(N3CCCC3)cc2)cc1 | 9.2µM* | 4 | 8.2µM* | u | 4% | u
CCOC(=O)C1CCN(C(=O)CNC(=O)c2nn(-c3ccc(OC)c(Cl)c3)c(=O)c3ccccc23)CC1 | u | -2 | u | 1% | -7% | 15µM*
CC(C)NC(=S)N/N=C1\CCCCC1C1CCCCC1 (stereo not drawn) | 5.8µM* | 0 | 2.9µM* | 1µM* | 3.5µM* | u
CCOC(=O)c1ccc(NC(=O)C2CCCN(S(=O)(=O)c3ccc(F)cc3)C2)cc1 (stereo not drawn) | u | -64* | 23µM* | u | -5% | 16µM*
CCCCC[C@]12Cc3ccccc3C(O1)c1c(cc(C)oc1=O)O2 | x | x | x | -8%[10 µM] | -5%[10 µM] | x
Nc1ccccc1C(=O)NCC1(c2ccccc2)CCCC1 | u | -7 | u | 19% | -15% | -4%
Cc1ccccc1C1(CC(=O)N2CCCCC2c2cccnc2)CC(=O)N(C2CCCC2)C1=O (stereo not drawn) | -4%[9.04 µM] | x | u | x | x | x
O=C(CN1C(=O)NC2(CCCC2)C1=O)Nc1cccc(Cl)c1 | -10% | -9 | -18% | 28% | 20% | -4%
CCOC(=O)c1ccc(NC(=O)NCc2ccccc2OC)cc1 | 4% | -1 | -27% | -2% | u | -4%
Cc1sc2ncnc(SCC(=O)NC(C)C(C)C)c2c1C (stereo not drawn) | 16µM* | -10 | 16µM* | -6% | -11% | -9%
COC(=O)c1ccccc1NC(=O)c1cc(CN2CCOCC2)on1 | 5% | x | -11% | x | x | x
CCCCn1c(N)c(N(CC(C)C)C(=O)c2cccc(S(=O)(=O)N(CC)c3ccccc3)c2)c(=O)[nH]c1=O | -9% | -6 | -24% | x | x | x

Screens deposited in PubChem by National Center for Advancing Translational Sciences (NCATS).
